Assay outcomes deposited in PubChem by several laboratories.
RmlCD inh mix: mixture blocks RmlC and RmlD coupled enzyme activity | AID 1532 | inhibition, % at 5.5 µM | 0.39% of 110,000 active | RmlC/RmlD coupled enzyme inhibition, 384-well mixture HTS; in the data active = inhibition above about 30%, passing the limit was not always enough
YopH PTP inh: blocks Yersinia enterocolitica YopH tyrosine phosphatase; 0.16% of 140,000 active; inhibition, % (no concentration beside the values); fluorescence Ex485/Em525; in the data active = inhibition above about 50%
* hit, by the source's call; x = no result given; + = active, no number. The list is not random: actives were taken first. Their share in the collection is about 0.44%.

SMILES | RmlCD inh mix | YopH PTP inh
CCOC(=O)N1CCN(C(=O)COc2cc(=O)n(CC)c3ccccc23)CC1 | 0 | -30
CC1=CC(=C(C#N)c2nc3ccccc3s2)C=C(C)N1c1ccc(F)cc1 | x | 65*
CC1=C(C(=O)OCC(C)C)C2(O)C(=O)c3ccccc3C2(O)N1 (centres undefined) | x | 69*
CCCCn1c(O)c(N=NC(=O)c2ccncc2)c2cc(Br)ccc21 | x | -18
CC(=O)C1=C(c2ccc(Br)cc2)C(=O)c2ccccc2C1=O | x | 4
Cc1cc(C)c2c(n1)nn1c(NCCOCCO)cc(C)nc21 | 44* | -23
CC(=O)OCCCNc1cc(SCc2ccco2)c2nonc2c1[N+](=O)[O-] | x | 69*
CNC(=O)c1cc2cc(OC)ccc2oc1=O | 0 | -13
Cc1ccc(-c2nc3ccccc3n2C)o1 | -7 | -12
O=C(COC(=O)c1ccc([N+](=O)[O-])s1)Nc1ccccc1 | x | 50*
N#Cc1c(N)n(CCOC(=O)c2cccc(Br)c2)c2nc3ccccc3nc12 | 7 | -26
CN(C(=O)Nc1ccccc1)C1CCS(=O)(=O)C1 (centres undefined) | -13 | -9
COc1cccc(NC(=S)N/N=C2/CCCCc3ccccc32)c1 | x | -15
CCCCn1c(NC(=O)c2ccccc2)c(C#N)c2nc3ccccc3nc21 | x | 60*
CC(=O)Nc1cc(OC(C)=O)c2nonc2c1OC(C)=O | -6 | 76*
COCCCn1c(=N)c(C(=O)NCC2CCCO2)cc2c(=O)n3ccccc3nc21 (centres undefined) | 69* | -41
COCCCNC(=O)CCCC(=O)NCCCOC | -9 | 55*
Cc1cccn2c(=O)c3cc(C(=O)NCc4ccco4)c(=N)n(CCOCCO)c3nc12 | 17 | -35
CCOC(=O)c1cc2c(=O)n3ccccc3nc2n(CC(C)C)c1=NC(=O)c1ccco1 | 14 | 4
O=C(COC(=O)/C=C/c1cccs1)Nc1ccc2ccccc2c1 | x | -13
O=C(COC(=O)c1ccccc1Cl)NC(=O)NCc1ccccc1 | x | -20
O=C(NC(C(=O)O)c1ccccc1)c1ccc(S(=O)(=O)N2CCOCC2)cc1 (centres undefined) | -31 | 50*
O=C(Oc1ccc(Cl)cc1N1C(=O)CCC1=O)c1ccco1 | 3 | -28
COc1ccc2cc(/C(C)=N/NC(=O)c3cc(-c4cccnc4)nc4ccccc34)ccc2c1 | x | -11
O=C(N/N=C/c1ccc2cccc(OCc3ccccc3)c2n1)c1ccc(Br)cc1 | -317 | -17
SMILES | RmlCD inh mix | YopH PTP inh
O=C1CC(c2ccccc2)c2cc(O)ccc2O1 (centres undefined) | -7 | 70*
CCC1=NN(C(=O)Cc2ccc(OC)c(OC)c2)C(O)(C(F)(F)F)C1 (centres undefined) | x | -26
CC(C)c1[nH]nc2c1C(Cc1ccccc1)C(C#N)=C(N)O2 (centres undefined) | 4 | -47
CCCCc1cc(=O)oc2cc(C)cc(OCC(=O)O)c12 | 25 | -14
C=C1[C@@H](OC(C)=O)CC[C@]2(C)[C@@H]1C[C@@H]1C[C@H](OC(C)=O)C(C)=C([C@@H](OC(C)=O)[C@@H]2OC(C)=O)C1(C)C | 14 | x
CC(=O)NC1=C(N(C)C2CCS(=O)(=O)C2)C(=O)c2ccccc2C1=O (centres undefined) | x | 74*
COC(=O)C1=CN(CC2CCCO2)C=C(C(=O)OC)C1c1ccsc1 (centres undefined) | 58* | -22
CCN(CC)c1ccc(N2C(=O)c3ccccc3C2=O)cc1 | 7 | -17
CCCCn1c(=O)c(C(=O)c2ccccc2)nc2ccccc21 | 2 | -16
CCOC(=O)C1=C(C)NC(=O)NC1c1ccco1 (centres undefined) | 7 | 3
C=CCc1ccc(OCCCCN2CC(C)OC(C)C2)c(OC)c1 (centres undefined) | 5 | -8
COc1ccc(C(=O)Nc2sc3c(c2C(=O)NCc2ccco2)CCCC3)cc1OC | 146* | 2
COc1ccc(-c2cc(C(F)(F)F)n3nc(C(=O)Nc4cc(C)on4)cc3n2)cc1OC | x | -28
CCOC(=O)CC(=O)CSc1nc2c(c(-c3cccs3)c1C#N)CCC2 | x | 3
O=C(Oc1ccc2c3c(c(=O)oc2c1)CCCC3)c1cccs1 | x | -14
CCOC(=O)N1CCN(C(=O)Cn2c(C)cc3ccccc3c2=O)CC1 | -6 | 55*
CCO/C=C1\C(=O)N(c2ccccc2)C(=O)c2ccccc21 | 186* | 89*
Cc1cccc(NC(=S)NCC(c2cccnc2)N(C)C)c1 (centres undefined) | x | -20
COc1ccccc1C1CC(=O)NC(C)=C1C(=O)OCC(C)C (centres undefined) | -12 | -21
c1ccc(-c2cnc(-c3cccnc3)o2)cc1 | 20 | -33
CCOC(=O)c1cc2c(=O)n3ccccc3nc2n(Cc2ccccc2)c1=N | 31* | -12
CCNc1nc(NC(C)C)nc(OCC)n1 | 1 | 8
CCN(CC)c1ccc(/C=N/Nc2ccc(C)cc2)c(O)c1 | x | 83*
CC1CN(Cc2cc(=O)[nH]c(C(C)C)n2)CC(C)O1 (centres undefined) | 2 | -24
